According to article PMC9911399, “Two distinct binding modes provide the RNA-binding protein RbFox with extraordinary sequence specificity”:
Changes are numbered by the printed parent chain; changes in the protein carry UniProt numbers. Over roughly 16,000 sequences, “ka relative to ugcaugu” has its median near 0.0091; the highest 2% begin near 0.032. Many of the other results were omitted from the sample, so the highest values are more common in it than they were.

T1: RBFOX1 RRM (Homo sapiens, UniProt Q9NWB1 109-208)
T1 sequence: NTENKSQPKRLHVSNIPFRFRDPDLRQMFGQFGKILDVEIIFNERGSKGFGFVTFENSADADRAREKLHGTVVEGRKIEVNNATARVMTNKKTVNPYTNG

B1: CAACCGU (DNA:RNA)
RNA: GGGAGACCGGAAUUCAGAUUGUCCCAACCGUUUAAAUCCCGUCGUAGCCACCA
DNA 1: CAATCTGAATTCCGGTCTCCC
DNA 2: TGGTGGCTACGACGGGATT
B2: UACAUGG (DNA:RNA)
RNA: B1 RNA with C25U, A27C, C28A, C29U, U31G
DNA 1: CAATCTGAATTCCGGTCTCCC
DNA 2: TGGTGGCTACGACGGGATT
B3: UUGCUAC (DNA:RNA)
RNA: B1 RNA with C25U, A26U, A27G, C29U, G30A, U31C
DNA 1: CAATCTGAATTCCGGTCTCCC
DNA 2: TGGTGGCTACGACGGGATT
B4: GAUACGC (DNA:RNA)
RNA: B1 RNA with C25G, A27U, C28A, U31C
DNA 1: CAATCTGAATTCCGGTCTCCC
DNA 2: TGGTGGCTACGACGGGATT
B5: GGGGGGG (DNA:RNA)
RNA: B1 RNA with C25G, A26G, A27G, C28G, C29G, U31G
DNA 1: CAATCTGAATTCCGGTCTCCC
DNA 2: TGGTGGCTACGACGGGATT
B6: GGGGUUG (DNA:RNA)
RNA: GGGAGACCGGAAUUCAGAUUGUCCGGGGUUGUUAAAUCCCGUCGUAGCCACCA
DNA 1: CAATCTGAATTCCGGTCTCCC
DNA 2: TGGTGGCTACGACGGGATT
B7: CGGGGGG (DNA:RNA)
RNA: B6 RNA with G25C, U29G, U30G
DNA 1: CAATCTGAATTCCGGTCTCCC
DNA 2: TGGTGGCTACGACGGGATT
B8: GGGUUUA (DNA:RNA)
RNA: B6 RNA with G28U, G31A
DNA 1: CAATCTGAATTCCGGTCTCCC
DNA 2: TGGTGGCTACGACGGGATT
B9: GUCGGGG (DNA:RNA)
RNA: B6 RNA with G26U, G27C, U29G, U30G
DNA 1: CAATCTGAATTCCGGTCTCCC
DNA 2: TGGTGGCTACGACGGGATT
B10: CACCGGG (DNA:RNA)
RNA: B1 RNA with A27C, C29G, U31G
DNA 1: CAATCTGAATTCCGGTCTCCC
DNA 2: TGGTGGCTACGACGGGATT
B11: CGGGUUG (DNA:RNA)
RNA: B6 RNA with G25C
DNA 1: CAATCTGAATTCCGGTCTCCC
DNA 2: TGGTGGCTACGACGGGATT
B12: GGGGUUA (DNA:RNA)
RNA: B6 RNA with G31A
DNA 1: CAATCTGAATTCCGGTCTCCC
DNA 2: TGGTGGCTACGACGGGATT
B13: CGGGUUA (DNA:RNA)
RNA: B6 RNA with G25C, G31A
DNA 1: CAATCTGAATTCCGGTCTCCC
DNA 2: TGGTGGCTACGACGGGATT
B14: GUGGCCC (DNA:RNA)
RNA: B6 RNA with G26U, U29C, U30C, G31C
DNA 1: CAATCTGAATTCCGGTCTCCC
DNA 2: TGGTGGCTACGACGGGATT
B15: CGGGUGG (DNA:RNA)
RNA: B6 RNA with G25C, U30G
DNA 1: CAATCTGAATTCCGGTCTCCC
DNA 2: TGGTGGCTACGACGGGATT
B16: GGGGGUG (DNA:RNA)
RNA: B6 RNA with U29G
DNA 1: CAATCTGAATTCCGGTCTCCC
DNA 2: TGGTGGCTACGACGGGATT
B17: CGGGGUG (DNA:RNA)
RNA: B6 RNA with G25C, U29G
DNA 1: CAATCTGAATTCCGGTCTCCC
DNA 2: TGGTGGCTACGACGGGATT
B18: GGGUGUC (DNA:RNA)
RNA: B6 RNA with G28U, U29G, G31C
DNA 1: CAATCTGAATTCCGGTCTCCC
DNA 2: TGGTGGCTACGACGGGATT
B19: GGGGUGG (DNA:RNA)
RNA: B6 RNA with U30G
DNA 1: CAATCTGAATTCCGGTCTCCC
DNA 2: TGGTGGCTACGACGGGATT
B20: GGGUGUG (DNA:RNA)
RNA: B6 RNA with G28U, U29G
DNA 1: CAATCTGAATTCCGGTCTCCC
DNA 2: TGGTGGCTACGACGGGATT
B21: ACGGGUG (DNA:RNA)
RNA: B6 RNA with G25A, G26C, U29G
DNA 1: CAATCTGAATTCCGGTCTCCC
DNA 2: TGGTGGCTACGACGGGATT
B22: GGGUGGU (DNA:RNA)
RNA: B6 RNA with G28U, U29G, U30G, G31U
DNA 1: CAATCTGAATTCCGGTCTCCC
DNA 2: TGGTGGCTACGACGGGATT
B23: CCGGGUG (DNA:RNA)
RNA: B6 RNA with G25C, G26C, U29G
DNA 1: CAATCTGAATTCCGGTCTCCC
DNA 2: TGGTGGCTACGACGGGATT

Each binder was assayed against T1, RBFOX1 RRM (assay: EMSA; HiTS-Eq, 1 nM pool, 10 min; buffer printed only for the single-RNA assays: 10 mM Tris pH 7.5, 150 mM NaCl, 3.4 mM EDTA, 0.001% NP-40, 30 C). Details: tags: His6 N-terminal (pET28a); label: 5' 32P.
Summary of the method: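 Purified RbFox RRM, wild type or mutant, was incubated for 10 min in 50 µL with 1 nM of a 5′-radiolabelled RNA pool carrying 7 randomized nucleotides, whose flanks were annealed to DNA oligonucleotides, over a series of increasing protein concentrations. Unbound RNA was resolved on 8% native PAGE, cut out, reverse-transcribed, barcoded by PCR and sequenced on an Illumina HiSeq 2500. Relative association constants were derived from changes in read counts for each RNA species versus the control reaction and normalised to the cognate motif.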

Row | Binder | binding signal
1 | B1 | 0.00135 KA relative to UGCAUGU
2 | B2 | 0.0106 KA relative to UGCAUGU
3 | B3 | 0.015 KA relative to UGCAUGU
4 | B4 | 0.012 KA relative to UGCAUGU
5 | B5 | 0.0247 KA relative to UGCAUGU
6 | B6 | 0.0899 KA relative to UGCAUGU
7 | B7 | 0.0136 KA relative to UGCAUGU
8 | B8 | 0.0165 KA relative to UGCAUGU
9 | B9 | 0.0181 KA relative to UGCAUGU
10 | B10 | 0.00514 KA relative to UGCAUGU
11 | B11 | 0.0491 KA relative to UGCAUGU
12 | B12 | 0.0364 KA relative to UGCAUGU
13 | B13 | 0.0205 KA relative to UGCAUGU
14 | B14 | 0.0179 KA relative to UGCAUGU
15 | B15 | 0.0171 KA relative to UGCAUGU
16 | B16 | 0.0397 KA relative to UGCAUGU
17 | B17 | 0.0399 KA relative to UGCAUGU
18 | B18 | 0.0216 KA relative to UGCAUGU
19 | B19 | 0.0333 KA relative to UGCAUGU
20 | B20 | 0.0275 KA relative to UGCAUGU
21 | B21 | 0.0185 KA relative to UGCAUGU
22 | B22 | 0.0199 KA relative to UGCAUGU
23 | B23 | 0.0271 KA relative to UGCAUGU
